NR2F2 inh: NR2F2 (human) inhibition, primary screen; HEK293T NGFI-A luciferase reporter, luminescence; inhibition, % at 8.6 µM; 0.7% of 370,000 active;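 active = inhibition above a per-plate cutoff, mean inhibition of test wells between control levels plus 3 SD, cut at about 38% in these data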;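 also: cells cotransfected with COUP-TFII expression vector driving the NGFI-A reporter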
Target sequence (P24468 whole entry, looked up): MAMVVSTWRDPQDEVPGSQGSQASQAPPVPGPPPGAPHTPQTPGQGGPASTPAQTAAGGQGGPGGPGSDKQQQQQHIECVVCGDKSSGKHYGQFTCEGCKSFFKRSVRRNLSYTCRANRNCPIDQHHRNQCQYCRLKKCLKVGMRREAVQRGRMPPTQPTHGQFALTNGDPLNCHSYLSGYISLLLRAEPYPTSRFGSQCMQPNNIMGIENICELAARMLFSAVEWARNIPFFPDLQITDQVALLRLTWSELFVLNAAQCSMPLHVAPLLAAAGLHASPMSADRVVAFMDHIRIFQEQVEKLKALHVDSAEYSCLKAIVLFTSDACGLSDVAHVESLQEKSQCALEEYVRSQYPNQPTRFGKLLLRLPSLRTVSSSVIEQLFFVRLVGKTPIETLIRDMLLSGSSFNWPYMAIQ
Gli-Sufu antag: blocks Gli-Sufu signaling in a luciferase reporter; inhibition, % at 5 µM; Sufu-KO-LIGHT fibroblasts, Gli luciferase reporter luminescence; 0.74% of 340,000 active; AID 588413;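 active = inhibition above about 55%, limit read from the data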
aDG glyco act: increases alpha dystroglycan glycosylation; activation, % at 10 µM; Pro5-aDG cells, alpha-DG glycosylation AlphaScreen (IIH6); 0% Pro5, 100% B10-LARGE cell signal; 0.22% of 360,000 active; AID 624168;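 active = activation of at least 8% versus controls, or a plate z-score of at least 8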;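 also: Pro5 are CHO cells carrying HIG-tagged alpha-DG that lacks glycosylation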
Env fusion inh: inhibitors of HIV Env-mediated cell fusion; HeLa-JRFL Env/CEM21 cell fusion, luciferase; inhibition, % at 12.3 µM; 1.1% of 360,000 active;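 active = mean replicate inhibition score of at least 50 and every replicate individually at or above 50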
GalR3 antag: antagonists of human GalR3; O60755; HEK293 GalR3-CNG cAMP membrane potential fluorescence; galR3 body fused to GalR1 C-terminus; AID 651719; inhibition, % at 3 µM; 0.44% of 360,000 active;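 active = inhibition above the screen-wide average plus 3 SD, cut at about 13% in these data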;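 also: forskolin and galanin both at EC90 stimulate the cells; cAMP rise reported by CNG channel membrane potential dye signal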
A number is an active result; - = inactive; . = not tested or not shown; ! = a repeat was not active; [ ] = dose if it differs, or a comment. The list is not random: actives were taken first. Their share in the collection is about 2.1%.

SMILES | NR2F2 inh | Gli-Sufu antag | aDG glyco act | Env fusion inh | GalR3 antag
Cc1cc(C)cc(Oc2cc(NC(=O)c3cn(C)nc3C)cc([N+](=O)[O-])c2)c1 | - | - | - | 59.4 | -
Cc1ccc(NC(=O)Nc2ccc3c(c2)C(=O)N(C)[C@H]2CC[C@H](CC(=O)O)O[C@H]2CO3)cc1 | . | . | . | - | .
CN1C(=O)c2cc(NC(=O)C3CCOCC3)ccc2OC[C@@H]2O[C@@H](CC(=O)NC3CCCC3)CC[C@H]21 | . | . | . | - | .
CCCS(=O)(=O)N1CCN(Cc2ccccc2C(F)(F)F)CC1 | - | - | - | - | -
CCCS(=O)(=O)Nc1ccc(Nc2c3ccccc3nc3ccccc23)c(OC)c1 | - | 79.1 | - | - | -
O=C(Nc1ccc(Cn2cccn2)cc1)c1ccc(COc2ccc(Br)cc2)cc1 | - | - | - | . | -
Nc1nc(NCc2ccccc2)nc(NCCO)c1[N+](=O)[O-] | - | - | - | 63.2 | -
CC(C)NC(=O)N(C)C[C@H]1Oc2ncc(-c3ccc(C(=O)N(C)C)cc3)cc2C(=O)N([C@@H](C)CO)C[C@@H]1C | . | . | . | - | .
CC(C)CCCCCCCCCCCCC(=O)NCC(=O)NC1C(O)C(O)C(Nc2ncnc3nc[nH]c23)OC1C(O)CO (stereo not given) | . | 84.8 | - | . | .
O=C(NN=Cc1c(O)ccc2ccccc12)c1ccncc1 | - | 87 | - | - | -
O=C(NC1=C(Nc2ccc(F)cc2)C(=O)c2ccccc2C1=O)c1ccc(Cl)cc1 | - | - | 5.4 | - | -
CC(C)OCCCn1c(=S)[nH]c2ccc(N3CCOCC3)cc2c1=O | - | - | - | 72.0 | -
CN(C[C@H](Cc1ccccc1)N(C[C@H](Cc1ccccc1)N(CC1(c2ccccc2)CC1)N=O)N=O)N=O | - | - | - | 98.4 | -
C/C=C/c1ccc2c(c1)O[C@H](CN(C)CC1CC1)[C@H](C)CN([C@@H](C)CO)S2(=O)=O | . | . | . | - | .
C[C@H]1CN([C@@H](C)CO)S(=O)(=O)c2ccc(Br)cc2O[C@H]1CN(C)Cc1ccccc1 | - | . | - | 60.6![16.7 µM] | -
Cc1ccc(-n2ncc3c(N4CCN(c5ccccc5)CC4)ncnc32)c(C)c1 | - | - | - | 90 | -
Cc1cc(C(=O)COc2cccnc2[N+](=O)[O-])c(C)n1-c1ccccc1 | - | - | - | - | -
CCC(C)NC(=O)COC(=O)Cc1sc(N)nc1-c1ccc(C)cc1 (stereo not given) | - | - | - | - | -
CC(=O)NC(C)CCc1ccccc1 (stereo not given) | - | - | - | - | -
Cc1ccc(-c2nc(CSCC(=O)N3CCN(c4ccccn4)CC3)c(C)o2)cc1 | 47.2 | - | - | 57.1 | -
CO[C@@H]1CN(C)C(=O)c2cccc(C#N)c2OC[C@H]2O[C@@H](CC[C@H]2OC)CCN(C)C(=O)[C@H]1C | . | . | . | - | .
NC(=S)NN=Cc1nccc2ccccc12 | - | 64.5 | - | - | -
C[C@H](CO)N1C[C@H](C)[C@H](CN(C)S(=O)(=O)c2cccs2)Oc2ccc(NC(=O)Cc3cn(C)c4ccccc34)cc2CC1=O | . | . | . | 95.6[16.7 µM] | .
COc1ccc(NC(=O)N(C)C[C@@H]2Oc3c(NS(C)(=O)=O)cccc3C(=O)N([C@@H](C)CO)C[C@@H]2C)cc1 | . | . | . | - | .
CCOC(=O)N1CCC(NC(=O)C2CCN(Cc3nc(-c4ccc(CC)cc4)oc3C)CC2)CC1 | - | - | - | - | .
SMILES | NR2F2 inh | Gli-Sufu antag | aDG glyco act | Env fusion inh | GalR3 antag
CN1C(=O)CC(N2CCN(c3ccc(Cl)cc3)CC2)C1=O (stereo not given) | - | - | - | - | -
COc1ccc(CNC(=O)C[C@H]2C=C[C@H](NC(=O)c3ccc4c(c3)OCO4)[C@@H](CO)O2)cc1 | . | . | . | - | .
CCOC(=O)c1c(C)c(C(=O)N2CCN(c3cccc(Cl)c3)CC2)c(C)n1C | - | - | - | 57.3 | -
CC(=O)c1ccc(N2CCN(S(=O)(=O)c3ccc4c(c3)CC(C)N4C(=O)C3CC3)CC2)cc1 (stereo not given) | - | 67 | - | - | -
CCCCc1c(Cc2ccccc2)ncn1CCc1ccccc1OC | - | . | - | 58 | -
CCc1ccccc1NC(=O)C1CCCN1S(=O)(=O)c1ccc(-c2ccc(=O)[nH]n2)s1 (stereo not given) | - | - | - | - | -
O=c1[nH]c(=O)n([C@H]2C[C@H](O)[C@@H](CO)O2)cc1F | - | - | - | 70.3 | .
C[C@@H]1CN([C@H](C)CO)C(=O)c2cc(-c3cccnc3)cnc2O[C@@H]1CN(C)C(=O)Nc1ccc(C(F)(F)F)cc1 | . | . | . | - | .
CCc1cc(-c2[nH]ncc2-c2ccc(OC)cc2)c(O)cc1O | - | - | - | - | -
O=c1c2cc(N3CCOCC3)ccc2[nH]c(=S)n1CCCN1CCCCCC1 | - | - | - | - | -
COc1cccc(NC(=O)C2CCN(S(=O)(=O)c3ccc4c(c3)CC(C)N4C(C)=O)CC2)c1 (stereo not given) | - | - | - | - | -
C[C@@H]1CN([C@@H](C)CO)C(=O)c2cc(NC(=O)NC3CCCCC3)ccc2O[C@@H](C)CCCCO[C@@H]1CN(C)C(=O)Cc1ccccc1 | . | . | . | 62.0[16.7 µM] | .
CCC(C)Sc1cccc(-c2nc3cc(C)ccn3c2NC2CCCCC2)c1 (stereo not given) | - | - | 15! | - | -
Cc1ccc(NC(=O)C(NC2CCCc3ccccc32)c2ccccc2)cc1Cl (stereo not given) | - | - | - | - | -
Cc1cccc(N2C(=O)N3[C@H](c4ccc(Br)cc4)[C@@H]4C(=O)N(C(C)(C)C)C(=O)[C@@H]4[C@]3(C)C2=O)c1 | - | - | - | 112 | -
O=C(O)c1ccccc1CN1C[C@H]2O[C@H](CNS(=O)(=O)c3ccc(Cl)cc3)CC[C@H]21 | . | . | . | - | .
Cc1nnc(-c2ccccc2)c(=O)n1/N=C/c1c(O)ccc2ccccc12 | - | 91.2 | - | . | -
CCc1nc2ccc(C(=O)N3CCN(C(=O)c4ccco4)CC3)cn2c1N(C)Cc1ccc(OC)cc1 | - | . | - | 72.3 | -
O=C(O)CSCCn1cccn1 | - | - | - | - | -
